Test results published in PubChem BioAssay (NCI).
This is part of a sample that, as a whole, favours compounds with a hit. Of some 83,000 tested, about 20% had one in any assay.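 48-hour exposure, single concentration, 96-well plates; percent growth endpoint where 0 means no net growth. Active: below 10.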 A number with no mark means an inactive call. The source made the active and inactive calls.

tested on: MDA-MB-435 melanoma; assay: NCI-60 one-dose screen, 48 h (100 = growth as untreated, 0 = no growth, -100 = all killed); conditions: 10 µM unless noted
Protocol: Growth inhibition of the MDA-MB-435 human Melanoma tumor cell line is measured as a screen for anti-cancer activity. Cells are grown in 96 well plates and exposed to the test compound for 48 hours. Compounds are tested at a single concentration, which is 10^-5 M for most compounds. The reported endpoint is percent growth (GI% or GIPRCNT), where numbers from 0 - 100% represent growth inhibition, and numbers from -100% - 0 represent cell death. For example, a value of 40 represents 60% growth inhibition. A value of 0 means no net growth occurred over the course of the experiment. A value of -40 indicates 40% of cells at the beginning of the experiment died by the end of the experiment. A value of -100 means all cells are dead at the end of the experiment.
NCI-60 Human Tumor Cell Lines Screen was performed using the standard one-dose NCI protocol, which is described in more detail at https://dtp.cancer.gov/discovery_development/nci-60/default.htm.
Compounds with GIPRCNT values below 10 were considered active. Activity score was based on GIPRCNT using the following formula: […]
Score is 0 for GIPRCNT values of 100 or above, 50 for GIPRCNT values of 0, and 100 for GIPRCNT values of -100.

Compound	growth
O=P(Oc1ccc(Cl)cc1)(N1CC1)N1CC1	109%
COc1ccc(/C=C\c2cc(OC)c(OC)c(OC)c2)cc1NC(=O)/C=C/c1ccc(OC)c(OC)c1	-51.4% (active)
O=C1C2CC=CCC2C(=O)N1SC(Cl)(Cl)Cl (stereo not given)	126%
COc1ccc(C/C(C)=C(\c2ccc(OCCN3CCOCC3)cc2)c2ccc(OC(=O)Cc3ccccc3)cc2)cc1	-58.9% (active)
N#Cc1c(Br)n(C2OC(CO)C(O)C2O)c2ncnc(N)c12 (stereo not given)	51.4%
O=C(CN1CCN(C(=O)c2ccco2)CC1)Nc1ccc(Cl)cc1C(=O)c1ccccc1Cl	118%
COC(=O)[C@@H](C)C[C@H](Cc1ccccc1)NC(=O)c1csc([C@@H](C[C@H](C(C)C)N(C)C(=O)C2(NC(=O)[C@H]3CCCCN3C)CC2)OC(C)=O)n1	-28.8% (active)
CC(CC1CCCCC1)NCc1ccccc1 (stereo not given)	103%
O=C1C(=Cc2cn(Cc3ccccc3)c3ccccc23)C(=O)N(Cc2ccccc2)C(=O)N1Cc1ccccc1	108%
CO[C@H](C(=O)O)[C@@H]1Cc2cc3cc(OC4CC(OC5CC(O)C(O)C(C)O5)C(O)C(C)O4)c(C)c(O)c3c(O)c2C(=O)[C@H]1OC1CC(OC2CC(OC3CC(C)(O)C(O)C(C)O3)C(O)C(C)O2)C(O)C(C)O1 (stereo not given in full)	1.21% (active)
CC1(C)CN1P(=O)(N1CC1(C)C)N1CC1(C)C (stereo not given)	124%
COC(=O)[C@@H](C)C[C@H](Cc1ccccc1)NC(=O)c1csc([C@@H](C[C@H](C(C)C)N(C)C(=O)[C@@H](NC(=O)[C@H]2CCCCN2C)c2ccc(F)cc2)OC(C)=O)n1	-27.7% (active)
Fc1ccc2c(c1)c(-c1nc(-c3c[nH]c4ncccc34)cs1)cn2CCCCN1CCCCC1	-87.2% (active)
CC[C@H](C)[C@H](NC(=O)[C@H]1CCCCN1C)C(=O)N(C)[C@H](CCc1nc(C(=O)N[C@@H](Cc2ccccc2)C[C@H](C)C(=O)OC)cs1)C(C)C	-39.4% (active)
CCCCNC(c1ccc(Cl)cc1)C(O)c1ccc(Cl)cc1 (stereo not given)	21.4%
Cc1cc(N(CCCl)CCCl)ccc1C=Nc1cccnc1	101%
COC1CC2c3ccccc3C1C(C)=[N+]2C (stereo not given)	100%
CC12CCC=CC1CCC1C2CCC2(C)C(c3ccc(=O)oc3)CCC12O (stereo not given)	-95.2% (active)
NC(=O)c1c(Br)n(C2OC(CO)C(O)C2O)c2ncnc(N)c12 (stereo not given)	1.13% (active)
O=C(c1ccccc1O)c1[nH]c(Cl)c(Cl)c1-n1c(C(=O)c2ccccc2O)cc(Cl)c1Cl	3.49% (active)

Compound	growth
CC(C)=CCc1c(O)c(C(=O)CC(C)C)c(O)c2c(-c3ccccc3)cc(=O)oc12	57.1%
C/C(=C\c1ccn(-c2ccc(N)cc2)n1)[C@@H]1C[C@@H]2O[C@]2(C)CCC[C@H](C)[C@H](O)[C@@H](C)C(=O)C(C)(C)[C@@H](O)CC(=O)O1	-33.6% (active)
O=[N+]([O-])c1c(Br)sc(Br)c1[N+](=O)[O-]	17.5%
COc1ccc2c(c1)c(-c1nc(-c3cn(C)c4ncccc34)cs1)cn2CCN1CCOCC1	72.9%
COc1ccc2c(c1)c(-c1nc(-c3c[nH]c4ncccc34)cs1)cn2CCCCN1CCCCC1	-92.7% (active)
O=[N+]([O-])c1cc([N+](=O)[O-])c(Nn2c3ccccc3c3ccccc32)c([N+](=O)[O-])c1	0.936% (active)
CCCCCCCCC(CO)NCCc1ccccc1 (stereo not given)	103%
N#CCCNc1ccccc1	98.9%
C=C1C(=O)O[C@H]2[C@H]1CC/C(COC(=O)C(=O)c1cn(Cc3ccccc3)c3ccccc13)=C\CC[C@@]1(C)O[C@@H]21	-76.6% (active)
C=C(C)[C@@]12OC3(/C=C/C=C/CCCCC)O[C@@H]1[C@@H]1[C@@H]4O[C@]4(CO)[C@@H](O)[C@]4(O)C(=O)C(C)=C[C@H]4[C@@]1(O3)[C@H](C)[C@H]2OC(=O)c1ccccc1	40.5%
CCc1ccccc1[C@@H]1C[C@]2(C)CCO[C@@H]2OO1	109%
CCn1cnc2c(Nc3cccc(Cl)c3)nc(N[C@@H]3CCCC[C@@H]3N)nc21	11.4%
CN(C)CC(C(=O)Cc1ccccc1)c1ccccc1 (stereo not given)	26.8%
COC(=O)[C@@]1(C)CC[C@]2(C)CC[C@]3(C)C4=CC=C5C(=CC(=O)C(O)=C5C)[C@]4(C)CC[C@@]3(C)[C@@H]2C1	-90.8% (active)
O=P1(NCCCl)OCCCN1CCCl (stereo not given)	107%
COc1cc(/C=N/C2=C(C#N)C(c3ccco3)c3c(c4cc(C)ccc4oc3=O)O2)cc(OC)c1OC (stereo not given)	26.1%
CC(=O)O[C@H](C[C@H](C(C)C)N(C)C(=O)[C@@H](NC(=O)[C@H]1CCCCN1C)C(C)C)c1nc(C(=O)N[C@@H](Cc2ccccc2)C[C@H](C)C(=O)O)c(CCOCc2ccccc2)s1	-49.7% (active)
Oc1c(O)c(Cl)c(Cl)c(Cl)c1Cl	30.8%
CC[C@]12C=CCN3CC[C@@]4(c5ccc(OC)cc5N(C)[C@H]4[C@@](O)(C(=O)OC)[C@@H]1OC(=O)CCCC[P+](c1ccccc1)(c1ccccc1)c1ccccc1)[C@@H]32	-19.7% (active)
Nc1nnnc2nc[nH]c12	-11.8% (active)
